Compound activity as filed in PubChem BioAssay.
Sampled rows, rich in hits. Any-hit rate of the full collection: about 13%.
Shiga inhibitor: blocks Shiga toxin action in Vero cells; Vero cells, Shiga toxin protein synthesis inhibition reporter; inhibition, % at 38.7 µM; 9.2% of 290,000 active; AID 2315; in the data active means inhibition mostly above about 28%, no sharp cut-off; inactive means mostly below about 43%; further: 0% is about no effect
Cycloheximide cs: affects cycloheximide protein synthesis inhibition readout, counter-screen; cell reporter, cycloheximide protein synthesis inhibition counterscreen; 12% of 300,000 active; max response, %; in the data active means max response mostly above about 13%, no sharp cut-off; inactive means mostly below about 14%; further: read at 38.3 µM for the half of the compounds with a filed dose; 0% is about no effect
HCV inh: inhibitors of hepatitis C virus infection. Potency, µM (titrated, usually from 41.8 µM), inactives show at the highest dose activity change, negative = inhibition, usual class: inhibitors. 3.4% of 340,000 active. Huh7.5.1 HCVcc-Cre infection, luciferase reporter, 44 h; active means well fitted inhibition curve with a large enough effect; inconclusive means small, poorly fitted or top-dose-only effect, or another doubt; inactive means no such curve, though single readings can be large or run the other way; further: potency means the concentration at half of the fitted maximal effect; on the % scale 0 is the no-effect control and ±100 the full control effect
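HCVcc-Cre virus at an moi near 0.5 was added right after compound to cells cultured 4 h from seeding (1,000 cells/well). Luciferase activity was determined 44 h later, 15 min after substrate addition at RT.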
Marburg entry inh: inhibitors of Marburg virus binding or cell entry. Marburg virus pseudotyped entry inhibition, cell reporter. 1.8% of 300,000 active. Potency, µM (top dose mostly 37.8 µM), for the others: top-dose activity change, negative = inhibition, hits mostly inhibitors; calls by dose curve; tested in HEK293 cells; further: potency means the concentration at half of the fitted maximal effect; on the % scale 0 is the no-effect control and ±100 the full control effect
FMDV inh: blocks foot and mouth disease virus; FMDV antiviral cell-based qHTS; 1.2% of 410,000 active; Potency, µM (highest dose often 57.9 µM), inactives show at the highest dose activity change, negative = inhibition, most hits filed as inhibitors; calls by dose curve; tested in HEK293T cells; further: read-out not given here; potency means the concentration at half of the fitted maximal effect; on the % scale 0 is the no-effect control and ±100 the full control effect; nearly all actives have a fitted effect of over 45% in size
LASV entry inh: blocks Lassa virus binding to or entry into cells; Lassa virus pseudotype entry inhibition, cell reporter; Potency, µM (series often up to 37.9 µM), for inactives: at the highest dose activity change, negative = inhibition, actives largely listed as inhibitors; 1.2% of 300,000 active; calls by dose curve; tested in HEK293 cells; further: potency means the concentration at half of the fitted maximal effect; on the % scale 0 is the no-effect control and ±100 the full control effect; nearly all actives have a fitted effect of over 50% in size
Active calls of the source: *; ! = not confirmed by another sample; [ ] = another dose, or the depositor's remark.

Results for CCCN1C(=O)S/C(=C/c2ccc(N3CCOCC3)o2)C1=O ?
Shiga inhibitor: 66*; Cycloheximide cs: 47*; HCV inh: inconclusive; Marburg entry inh: -6%[46.1 µM]; FMDV inh: 30%; LASV entry inh: 18%[46.1 µM]

How did Cc1cc(C)n(CC(C)NC(=O)c2cc(COc3c(F)cccc3F)on2)n1 (stereo unspecified) do in these assays?
Shiga inhibitor: -11; Cycloheximide cs: 5; HCV inh: -6%; Marburg entry inh: 4%; FMDV inh: -5%; LASV entry inh: 4%

How did Clc1ccc(N2CCN(Cc3cc4ccccn4n3)CC2)cc1 do in these assays?
Shiga inhibitor: -14; Cycloheximide cs: -3; Marburg entry inh: 10%; LASV entry inh: inconclusive

What do the screens show for `COCC(=O)n1nc(-c2ccccc2)nc1NCc1cccs1`?
Shiga inhibitor: 63*; Cycloheximide cs: 33*; HCV inh: 20%; Marburg entry inh: 4%[46.1 µM]; FMDV inh: 61%; LASV entry inh: -7%

How did COc1ccc(-n2nnc(-c3nc(-c4cccs4)no3)c2N)cc1OC do in these assays?
FMDV inh: 4%; LASV entry inh: -12%[46.1 µM]

Results for COC(=O)N/N=C(C)/C=C/c1ccccc1 ?
HCV inh: 15%; Marburg entry inh: 7%; FMDV inh: 29%; LASV entry inh: 1%

How did O=C(NC1=NCCS1)c1cc(-c2cccc(Br)c2)nc2ccccc12 do in these assays?
Shiga inhibitor: 22; Cycloheximide cs: 20*; HCV inh: 5%; Marburg entry inh: -27%; FMDV inh: -4%; LASV entry inh: inconclusive

Results for Cc1nc2sc(C)c(C)c2c(=O)o1 ?
Shiga inhibitor: -9; Cycloheximide cs: -3; HCV inh: 4%; Marburg entry inh: 0%; FMDV inh: -9%; LASV entry inh: 9%

How did COc1ccccc1N1CCN(c2ncc3c(n2)CCN(Cc2ccccc2F)C3)CC1 do in these assays?
FMDV inh: -12%; LASV entry inh: 13%[46.1 µM]

Results for CC(=O)N(C)c1ccc(NC(=O)Nc2ccc(C)c(C)c2)cc1 ?
Shiga inhibitor: 31; Cycloheximide cs: 12*; HCV inh: inconclusive; Marburg entry inh: inconclusive; FMDV inh: -3%; LASV entry inh: -17%[46.1 µM]

Results for COc1ccc(C(c2c(NC(=O)c3ccccc3)sc(C)c2C)N2CCN(CCO)CC2)cc1 (stereo unspecified) ?
Shiga inhibitor: 56*; Cycloheximide cs: 22*; HCV inh: -8%; Marburg entry inh: inconclusive; FMDV inh: -19%; LASV entry inh: inconclusive

Results for O=S(=O)(Nc1cccc(-c2ccc(N3CCCCCC3)nn2)c1)c1ccccc1F ?
Shiga inhibitor: 110*; Cycloheximide cs: 32*; HCV inh: -7%; FMDV inh: 60%; LASV entry inh: inconclusive

What do the screens show for `CC(C)(C)c1ccc(NC(=O)Nc2ccc(F)cc2)cc1`?
Shiga inhibitor: 68*; Cycloheximide cs: 42*; HCV inh: 10µM*; Marburg entry inh: inconclusive; FMDV inh: -37%; LASV entry inh: inconclusive

Results for CCOC(=O)c1ccc(NC(=O)c2ccc(OC(C)C)c(OC)c2)cc1 ?
Shiga inhibitor: -13; Cycloheximide cs: -4; HCV inh: inconclusive; Marburg entry inh: inconclusive; FMDV inh: 40µM*; LASV entry inh: -34%

Results for c1ccc2c(c1)Cc1cc(CN3CCOCC3)ccc1-2 ?
Shiga inhibitor: 76*; Cycloheximide cs: 41*; HCV inh: 12%; Marburg entry inh: inconclusive; FMDV inh: 44%; LASV entry inh: -2%

How did CCN1CCC(O)(/C=C/c2ccc(C(C)C)cc2)C(C(=O)/C=C/c2ccc(C(C)C)cc2)C1 (stereo unspecified) do in these assays?
HCV inh: 7.9µM*; Marburg entry inh: inconclusive; FMDV inh: 32µM*; LASV entry inh: 14µM*

How did O=C(COc1ccc([N+](=O)[O-])cc1)NNC(=O)C1COc2ccccc2O1 (stereo unspecified) do in these assays?
FMDV inh: -18%

Results for COc1cc(OC)c(-c2nc(-c3ccncc3)no2)cc1OC ?
Shiga inhibitor: -7; Cycloheximide cs: 9; HCV inh: -11%; FMDV inh: -8%

Results for CC(C)Oc1ccc(CCNC(=O)C2CCC(=O)N(Cc3cccc(F)c3)C2)cc1 (stereo unspecified) ?
Shiga inhibitor: 54; Cycloheximide cs: 55*; HCV inh: 2%; Marburg entry inh: -3%; FMDV inh: 26%; LASV entry inh: -4%

Results for CCOC(=O)CC1CCCCN1C(=O)c1cc(COc2cccc3cnccc23)on1 (stereo unspecified) ?
Shiga inhibitor: -5; Cycloheximide cs: 9; HCV inh: 2.2µM*; FMDV inh: 2.8µM*

Results for Cc1ccc(NC(=O)CN(C)C(=O)Cn2ncc(Cl)c(Cl)c2=O)cc1 ?
Shiga inhibitor: -32; Cycloheximide cs: -9; HCV inh: 3.2µM*; Marburg entry inh: 5µM*; FMDV inh: 0%; LASV entry inh: 16µM*

How did O=C(Nc1cccc(C(F)(F)F)c1)Nc1ccc(N2CCCC2)c(S(=O)(=O)Nc2ccccc2Cl)c1 do in these assays?
Shiga inhibitor: 9; Cycloheximide cs: 1; HCV inh: 2.2µM*; Marburg entry inh: 2.5µM*; FMDV inh: 17%; LASV entry inh: 4µM*

How did CCOC(=O)c1ccc(NC(=O)Nc2ccc(OC)c(OC)c2)cc1 do in these assays?
Shiga inhibitor: -4; Cycloheximide cs: -1; HCV inh: 25µM*; Marburg entry inh: 4%; FMDV inh: -13%; LASV entry inh: 0%

How did Cc1cccc(Nc2nnc(SC(C)C(=O)NC3CC3)s2)c1 (stereo unspecified) do in these assays?
HCV inh: 3%; FMDV inh: -17%

How did O=C(CNC(=O)c1ccco1)Nc1ccc(N2CCCCCC2)cc1 do in these assays?
HCV inh: -3%; FMDV inh: 45%

Results for COc1ccc(CN(C)CC2CCCN(CCc3ccc(F)cc3)C2)c(OC)c1OC (stereo unspecified) ?
Shiga inhibitor: -8; Cycloheximide cs: 1; HCV inh: inconclusive; FMDV inh: -27%

How did CCOc1ccc(NC2c3ccccc3C(=O)N2c2ccc(Cl)cn2)cc1 (stereo unspecified) do in these assays?
Shiga inhibitor: 68*; Cycloheximide cs: 11*; HCV inh: -4%; FMDV inh: 12%

What do the screens show for `COc1ccc(CCNC(=O)CN2CCN(c3cccc(Cl)c3)CC2)cc1OC`?
Shiga inhibitor: -23; Cycloheximide cs: -3; HCV inh: 10µM*; Marburg entry inh: -29%; FMDV inh: -27%; LASV entry inh: -8%

How did Cc1cc2c(cc1S(=O)(=O)NCCc1ccccc1)NC(=O)CO2 do in these assays?
HCV inh: -6%; Marburg entry inh: inconclusive; FMDV inh: 39%; LASV entry inh: -14%
